Experimental data reported in the supplement of paper PMC7380943.
Structures can show the parent of a compound that is named as a salt.

System: CLZ3 (HCA2 human fibroblast dual HR-NHEJ reporter)
Assay: NHEJ repair efficiency (GFP+ cells) relative to control (log10 fold); higher = more non-homologous end joining
Conditions: 5 µM; doxycycline 0.5 ug/mL
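Note: compound given one day ahead of doxycycline, which switches on I-SceI endonuclease to cut the chromosomally integrated reporter and create DSBs.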

Row | Compound | NHEJ repair efficiency (log10)
1 | O=C(/C=C/c1ccc(O)c(O)c1)OC[C@H]1O[C@@H](OCCc2ccc(O)c(O)c2)[C@H](O)[C@@H](O)[C@@H]1O [Calceolarioside B] | -0.0242
2 | C/C=C(/C)C(=O)O[C@H]1[C@@H](OC(=O)CC(C)C)c2c(ccc3ccc(=O)oc23)OC1(C)C [Praeruptorin E] | -0.0864
3 | C[C@@]12C[C@H](c3ccoc3)O[C@@]13C[C@H](OC3=O)[C@H]1[C@H]2C[C@@H]2C[C@H]1C(=O)O2 [Diosbulbin B] | -0.0688
4 | NCCCC(=O)O [g-Aminobutyric acid] | 0.0698
5 | O=Cc1ccc(CO)o1 [5-Hydroxymethylfurfural] | -0.214
6 | COC(=O)C1=CO[C@@H](O[C@@H]2O[C@H](CO)[C@@H](O)[C@H](O)[C@H]2O)[C@H]2[C@@H]1[C@H](O)C[C@]2(C)OC(C)=O [8-O-Acetyl Shanzhiside Methyl Ester] | -0.0953
7 | O=C(O)[C@H]1O[C@@H](Oc2cc(O)c3c(=O)cc(-c4ccc(O)cc4)oc3c2)[C@H](O)[C@@H](O)[C@@H]1O [Apigenin-7-O-Glucronide] | -0.216
8 | Cc1c(O)c(C)c2c(c1O)C(=O)C[C@@H](c1ccc(O)cc1)O2 [Farrerol] | -0.0045
9 | C/C=C(/C)C(=O)O[C@@H]1[C@H](OC(=O)CC(C)C)c2c(ccc3ccc(=O)oc23)OC1(C)C [Praeruptorin C] | -0.0108
10 | O=Cc1ccc(O)cc1 [4-Hydroxybenzaldehyde] | 0.0829
11 | C/C1=C/CC[C@H](C)C(=O)C[C@@H](C(C)C)C(=O)C1 [Curdione] | -0.0258
12 | CC(C)(O[C@@H]1O[C@H](CO)[C@@H](O)[C@H](O)[C@H]1O)[C@H]1Cc2cc3ccc(=O)oc3cc2O1 [Nodakenin] | -0.0969
13 | c1ccc([C@H]2CN3CCSC3=N2)cc1 [Levamisole hydrochloride] | 0.0656
14 | O=C(O)/C=C/C(=O)O [Fumaric Acid] | 0.0532
15 | CC(C)=CCc1cc2c(cc1O)O[C@H](c1ccc(O)cc1)CC2=O [Bavachin] | 0.0703
16 | C[C@H](CCC(=O)O)[C@H]1CC[C@H]2[C@@H]3[C@H](O)C[C@@H]4C[C@H](O)CC[C@]4(C)[C@H]3CC[C@]12C [Chenodeoxycholic Acid] | -0.124
17 | OCc1ccc(O[C@@H]2O[C@H](CO)[C@@H](O)[C@H](O)[C@H]2O)cc1 [Gastrodin] | 0.113
18 | C[C@H]1O[C@@H](O[C@H]2CC[C@@]3(C)[C@@H](CC[C@]4(C)[C@@H]3C=C[C@]35OC[C@@]6(CCC(C)(C)C[C@H]63)[C@@H](O)C[C@]54C)[C@]2(C)CO)[C@H](O)[C@@H](O[C@@H]2O[C@H](CO)[C@@H](O)[C@H](O)[C@H]2O)[C@H]1O [Saikosaponin a] | -0.305
19 | CC(C)=CC(O)C/C(C)=C/COc1c2ccoc2cc2oc(=O)ccc12 (stereo not given) [Notopterol] | 0.0643
20 | O=C1c2cccc(O)c2C(=O)c2c(O)cccc21 [1,8-Dihydroxyanthraquinone] | -0.286

Row | Compound | NHEJ repair efficiency (log10)
21 | CCCCCCC[C@H](O)CC(=O)CCc1ccc(O)c(OC)c1 [8-Gingerol] | 0.00172
22 | C[N+]1(C)CCCC1C(=O)O (stereo not given) [Stachydrine Hydrochloride] | -0.0485
23 | C[C@H](CCC(=O)O)[C@H]1CC[C@H]2[C@@H]3CC[C@@H]4C[C@H](O)CC[C@]4(C)[C@H]3C[C@H](O)[C@]12C [Deoxycholic acid] | -0.0363
24 | O=C(O)[C@H]1O[C@@H](Oc2cc3oc(-c4ccc(O)cc4)cc(=O)c3c(O)c2O)[C@H](O)[C@@H](O)[C@@H]1O [Scutellarin] | -0.122
25 | COc1ccc2c(c1OC)CN(C)CCc1cc3c(cc1C(=O)C2)OCO3 [Allocryptopine] | 0.0337
26 | COC(=O)C1=CO[C@@H](O[C@@H]2O[C@H](CO)[C@@H](O)[C@H](O)[C@H]2O)[C@H]2[C@@H]1C(=O)C[C@@H]2C [Verbenalin] | 0.0793
27 | O=c1oc2c(O)c(O)cc3c(=O)oc4c(O)c(O)cc1c4c23 [Ellagic acid] | 0.0142
28 | C=C1CCC[C@]2(C)C[C@]3(O)OC(=O)C(C)=C3C[C@@H]12 [Atractylenolide Iii] | 0.00444
29 | COC(=O)C1=CO[C@@H](O)[C@@H]2C(CO)=CC[C@H]12 [Genipin] | -0.0273
30 | Oc1cc(O)c2c(c1)O[C@H](c1ccc(O)c(O)c1)[C@H](O)C2 [Epicatechin (EC)] | -0.238
31 | CCC/C=C1\OC(=O)C2=C1CCC1C3C=C4C(=O)O/C(=C\CCC)C4(CC3)C21 (stereo not given) [Levistilide A] | -0.106
32 | C[C@@H]1O[C@@H](O[C@H]2[C@H](O[C@H]3CC[C@@]4(C)[C@@H](CC[C@]5(C)[C@@H]4CC=C4[C@@H]6CC(C)(C)CC[C@]6(C(=O)O[C@@H]6O[C@H](CO[C@@H]7O[C@H](CO)[C@@H](O)[C@H](O)[C@H]7O)[C@@H](O)[C@H](O)[C@H]6O)CC[C@]45C)[C@]3(C)CO)OC[C@H](O)[C@@H]2O)[C@H](O)[C@H](O[C@@H]2O[C@H](CO)[C@@H](O)[C@H](O)[C@H]2O)[C@H]1O [Macranthoidin A] | -0.155
33 | C[C@@H]1O[C@@H](OC[C@H]2O[C@@H](Oc3cc(O)c4c(c3)O[C@H](c3ccc(O)cc3)CC4=O)[C@H](O)[C@@H](O)[C@@H]2O)[C@H](O)[C@H](O)[C@H]1O [Narirutin] | 0.00886
34 | CC(C)=CCC[C@](C)(O[C@@H]1O[C@H](CO)[C@@H](O)[C@H](O)[C@H]1O)[C@H]1CC[C@]2(C)[C@@H]1[C@H](O)C[C@@H]1[C@@]3(C)CC[C@H](O)C(C)(C)[C@@H]3[C@@H](O[C@@H]3O[C@H](CO)[C@@H](O)[C@H](O)[C@H]3O)C[C@]12C [Ginsenoside Rg1] | 0.099
35 | COc1c2ccoc2c(OC[C@@H](O)C(C)(C)O)c2oc(=O)ccc12 [Byakangelicin] | 0.0236
36 | O=C(/C=C/c1ccc(O)cc1)C1=C(O)C(O)([C@@H]2O[C@H](CO)[C@@H](O)[C@H](O)[C@H]2O)C(O)=C([C@@H]2O[C@H](CO)[C@@H](O)[C@H](O)[C@H]2O)C1=O (stereo not given in full) [Hydroxysafflor yellow A] | 0.0258
37 | Oc1cc(O)c2cc(O)c(-c3ccc(O)c(O)c3)[o+]c2c1 [Cyanidin Chloride] | -0.0642
38 | C/C=C/C#CC#C[C@@H](O)[C@@H](/C=C/CCCO)O[C@@H]1O[C@H](CO)[C@@H](O)[C@H](O)[C@H]1O [Lobetyolin] | 0.048
39 | CCCCCC=CC(=O)CCc1ccc(O)c(OC)c1 [6-Shogaol] | -0.0185
40 | Oc1cc(O)c2c(c1)O[C@H](c1ccc(O)c(O)c1)[C@H](O)[C@H]2c1c(O)cc(O)c2c1O[C@H](c1ccc(O)c(O)c1)[C@H](O)C2 [Procyanidin B2] | 0.092
